# In all, about 5,400 compounds went through this assay and about 190 (3.5%) showed an effect of 50% or more. The list comes from a sample in which strong results are over-represented; it also holds similar structures and randomly drawn compounds.
# Tested on: Vero-E6
# Test: primary screen, phospholipidosis by LipidTOX staining; higher = more effect of the substance
# Details: 10 µM
# Method in brief: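 Single-concentration screen at 10 μM, with DMSO 0.1 v/v % and amiodarone 10 μM as controls. Read-out is LipidTOX Red phospholipid staining, which tolerates aldehyde fixation, in Vero-E6 cells.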
row,SMILES,result_ITMP [%]
1,CC(C)c1cnn2c(NCc3ccccc3)cc(NCCCCCCN)nc12,53.6
2,CCOC(=O)c1ccc(-n2cc(Cc3cnc(OCC)nc3)c(=O)nc2SCc2ccc(F)cc2)cc1,-1.15
3,CN1C[C@@H]2c3ccccc3Oc3ccc(Cl)cc3[C@H]2C1.CN1C[C@H]2c3ccccc3Oc3ccc(Cl)cc3[C@@H]2C1,65.2
4,CC(C)(C)C(=O)CN1C(=O)[C@H](NC(=O)Nc2cccc(C(=O)O)c2)CN(C2CCCCC2)c2ccccc21,-0.97
5,CN1CCN(CCCN2c3ccccc3Sc3ccc(Cl)cc32)CC1,38.9
6,O=C([O-])CCC/C=C\C[C@@H]1[C@@H](/C=C/[C@@H](O)COc2cccc(Cl)c2)[C@H](O)C[C@@H]1O (racemic),-1.06
7,CCCCCCCCCC(=O)O[C@H]1CC[C@H]2[C@@H]3CCC4=CC(=O)CC[C@@H]4[C@H]3CC[C@]12C,-0.22
8,COC1CCN(C(=O)c2cc(Cc3n[nH]c(=O)c4ccccc34)ccc2F)CC1,2.83
9,C[C@]12C=CC(=O)C=C1CC[C@@H]1[C@@H]2CC[C@]2(C)OC(=O)CC[C@@H]12,-2.34
10,C=CCc1ccccc1OCC(O)CNC(C)C (stereo not drawn),12.1
11,COc1cccc(CCc2ccccc2OCC(CN(C)C)OC(=O)CCC(=O)O)c1 (stereo not drawn),64.3
12,C[C@H](CSC(=O)c1ccccc1)C(=O)N1C[C@@H](Sc2ccccc2)C[C@H]1C(=O)[O-],-1.35
13,Cc1onc(-c2ccccc2Cl)c1C(=O)N[C@@H]1C(=O)N2[C@@H]1SC(C)(C)[C@@H]2C(=O)[O-],4.56
14,C=C1/C(=C\C=C2/CCC[C@]3(C)[C@@H]([C@H](C)/C=C/[C@H](C)C(C)(C)O)CC[C@@H]23)C[C@@H](O)C[C@@H]1O,-2.3
15,O=C1NC(c2ccccc2)(c2ccccc2)C(=O)N1COP(=O)([O-])[O-],-0.37
16,CC(C(=O)OC1CC2CCC(C1)N2C)c1ccc(Br)cc1 (stereo not drawn),20.6
17,CN1CCCC(CC2c3ccccc3Sc3ccccc32)C1 (stereo not drawn),74.2
18,CC(=O)O[C@H]1CC[C@@]2(C)C(=CC[C@@H]3[C@@H]2CC[C@]2(C)C(c4cccnc4)=CC[C@@H]32)C1,2.09
19,C[C@H]1O[C@@H](O[C@H]2CC[C@@]3(C)[C@H](CC[C@@H]4[C@@H]3C[C@@H](O)[C@]3(C)[C@@H](C5=CC(=O)OC5)CC[C@]43O)C2)C[C@H](O)[C@@H]1O[C@H]1C[C@H](O)[C@H](O[C@H]2C[C@H](O)[C@H](O[C@@H]3O[C@H](CO)[C@@H](O)[C@H](O)[C@H]3O)[C@@H](C)O2)[C@@H](C)O1,-9.7
20,COc1ccc(CNCc2cccc3ccccc23)cc1,11.4
21,N[C@@H](Cc1ccc(I)cc1)C(=O)O,-0.07
22,NC[C@@H]1O[C@H](O[C@H]2[C@@H](O)[C@H](O[C@@H]3[C@@H](O)[C@H](N)C[C@H](N)[C@H]3O[C@H]3O[C@H](CO)[C@@H](O)[C@H](O)[C@H]3N)O[C@@H]2CO)[C@H](N)[C@@H](O)[C@@H]1O,-1.27
23,Cc1cccc(-c2nc(C(C)(C)C)[nH]c2-c2ccc3nccnc3c2)n1,-5.96
24,NCC(O)(CS(=O)(=O)O)c1ccc(Cl)cc1 (stereo not drawn),-4.58

row,SMILES,result_ITMP [%]
1,C#Cc1cnc(O)nc1O,-3.59
2,CC(C)(C)C(=O)OCOC(=O)C1N2C(=O)CC2S(=O)(=O)C1(C)C (stereo not drawn),3.85
3,N=C1NCCN1CC(=O)O,1.96
4,C[C@H](CCC(=O)O)[C@H]1CC[C@H]2[C@@H]3CC[C@@H]4C[C@H](O)CC[C@]4(C)[C@H]3CC[C@]12C,-0.58
5,C=CC(=O)Nc1cc2c(Nc3ccc(F)c(Cl)c3)ncnc2cc1C#CC(C)(C)N1CCN(C)CC1,36.6
6,CCOc1cc2ncc(C#N)c(Nc3ccc(F)c(Cl)c3)c2cc1NC(=O)/C=C/CN(C)C,73.9
7,COc1ccc(C(=O)c2c(C)n(CCN3CCOCC3)c3ccccc23)cc1,0.58
8,COc1cccc2c1C(=O)c1c(O)c3c(c(O)c1C2=O)C[C@@](O)(C(=O)CO)C[C@@H]3OC1C[C@H](N2CCO[C@H](OC)C2)C(O)[C@H](C)O1 (stereo partly drawn),0.2
9,O=c1c(-c2ccc(O)cc2)coc2c(O[C@@H]3O[C@H](CO)[C@@H](O)[C@H](O)[C@H]3O)c(O)ccc12,-5.15
10,COc1cc2c(cc1O)C(CCc1ccc(Cl)cc1)N(C)CC2 (stereo not drawn),64
11,O=C([O-])CCCc1ccccc1,0.94
12,CC/C(=C(\c1ccc(O)cc1)c1ccc(OCCN(C)C)cc1)c1ccccc1,20.4
13,O=C(CCCN1CCC2(CC1)C(=O)NCN2c1ccccc1)c1ccc(F)cc1,20.3
14,CCOC(=O)C1CSC(Cc2ccc(OCc3ccc([N+](=O)[O-])cc3)cc2)N1 (stereo not drawn),-2.45
15,CN[C@@H]1C(OC2[C@H](O[C@H]3[C@H](O)[C@@H](O)[C@H](NC(=N)N)[C@@H](O)[C@@H]3NC(=N)N)OC(C)[C@]2(O)CO)OC(CO)C(O)C1O (stereo partly drawn),-3.92
16,CC[C@]12C=CCN3CC[C@@]4(c5cc([C@@]6(C(=O)OC)C[C@H]7C[C@@H](C(C)(F)F)CN(Cc8c6[nH]c6ccccc86)C7)c(OC)cc5N(C)[C@H]4[C@@](O)(C(=O)OC)[C@@H]1OC(C)=O)[C@@H]32,49.7
17,Cc1cc(/C=C2\SC(=O)N(c3ccccc3)C2=O)c(C)n1-c1cccnc1,-6.01
18,CCn1c2ccccc2c2cc(CNCc3ccccc3OC)ccc21,56.5
19,OCCN1CCN(CC/C=C2/c3ccccc3Sc3ccc(Cl)cc32)CC1,17.9
20,O=C(O)Cc1ccc(OCc2ccccc2)c(Cl)c1,2.22
21,CCN[C@@H](C)Cc1cccc(C(F)(F)F)c1,3.76
22,Nc1ncnc2c1c(-c1ccc(Oc3ccccc3)cc1)nn2C1CCCC1,-1.17
23,O=C(O)[C@H]1CC[C@H](c2cc3cccnc3c(-c3cccc(F)c3)n2)CC1,-0.01
24,C[C@H](Cc1ccc(OCC(=O)[O-])cc1)NC[C@H](O)c1cccc(Cl)c1,-1.85
